# Luc counter: Kinase-Glo luciferase inhibition (counter-screen). AID 1379. 200,000 tested, 0.28% active. Kinase-Glo luciferase, ATP luminescence, 8 min. Potency, µM (top dose mostly 38.3 µM), inactives show at the highest dose activity change, negative = inhibition, hits mostly inhibitors; also: % is scaled to controls: 0 for no effect and ±100 for the full control effect; nearly all actives have a fitted effect of over 60% in size
#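 Recombinant Kinase-Glo luciferase, 10 uM ATP (linear range), luciferin; imidazole pH 7.2 / KCl / MgCl2 / Tween / BSA buffer; 8 min RT; luminescence.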
# Rab9 prom act: activators of Rab9 promoter. Huh7 Rab9 promoter-luciferase reporter, luminescence, 24 h. Potency, µM (series often up to 9.22 µM), for the others: at the top dose activation, negative = inhibition, hits mostly activators. 320,000 tested, 2.8% active; also: % of control where 0% means no effect; nearly all actives have a fitted effect of over 60% in size
#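 Using Huh7 cells stably transfected with Rab9 promoter–luciferase, compounds were incubated 24 h at 37 °C, 5% CO2; luciferase luminescence was read 10 min after reagent addition.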
# NPC1 prom act: NPC1 promoter activation. Huh7 NPC1 promoter luciferase reporter, 24 h. Potency, µM (top dose mostly 9.22 µM), for inactives: top-dose activation, usual class: activators. 320,000 tested, 2.4% active. AID 485313; also: % of control where 0% means no effect; nearly all actives have a fitted effect of over 60% in size
#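 Luminescence from an NPC1 promoter-driven luciferase reporter in stably transfected Huh7 cells was measured after 24 h compound treatment at 37 °C, followed by 10 min ambient incubation with luciferase detection reagent.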
# ELG1 genotox: inducers of genotoxicity in HEK293T ELG1-luciferase cells. HEK293T ELG1-luciferase reporter, luminescence, 16 h. Potency, µM (doses to about 46 µM), for the others: at the top dose activity change, positive = activation, usual class: activators. 330,000 tested, 1.3% active. AID 504466; also: % of control where 0% means no effect; nearly all actives have a fitted effect of over 60% in size
#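 HEK293T cells expressing luciferase-tagged ELG1 were exposed to compound or DMSO vehicle for 16 hr at 37 °C and 5% CO2. Luciferase activity was then measured with ONE-Glo after 30 min at room temperature.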
# SMN2 splice enh: enhancers of SMN2 splice variant expression. HEK293 SMN2-luciferase splicing reporter, luminescence, 30-36 h. Potency, µM (series often up to 46.1 µM), for the others: at the top dose activity change, positive = activation, actives largely listed as activators. 210,000 tested, 2.8% active. AID 1458; also: % of control where 0% means no effect; nearly all actives have a fitted effect of over 55% in size
#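 qHTS luciferase splicing reporter: luminescence rises when SMN2 exon 7 is included in transfected HEK293 cells. Compound exposure lasted 30-36 h at 37C, with 4.5 mM final sodium butyrate as control, followed by a ONE-Glo read.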
# FLuc modulator: inhibits or activates purified firefly luciferase, miR-21 counter-screen; P08659; purified FLuc, Km substrates, luminescence inhibition; Potency, µM (series often up to 57.5 µM), for inactives: at the highest dose activity change, negative = inhibition, hits mostly inhibitors; 360,000 tested, 6.9% active;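 also: plate controls were vehicle for no effect and reference inhibitor for full effect; nearly all actives have a fitted effect of over 55% in size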
# Target sequence (P08659 whole entry, looked up): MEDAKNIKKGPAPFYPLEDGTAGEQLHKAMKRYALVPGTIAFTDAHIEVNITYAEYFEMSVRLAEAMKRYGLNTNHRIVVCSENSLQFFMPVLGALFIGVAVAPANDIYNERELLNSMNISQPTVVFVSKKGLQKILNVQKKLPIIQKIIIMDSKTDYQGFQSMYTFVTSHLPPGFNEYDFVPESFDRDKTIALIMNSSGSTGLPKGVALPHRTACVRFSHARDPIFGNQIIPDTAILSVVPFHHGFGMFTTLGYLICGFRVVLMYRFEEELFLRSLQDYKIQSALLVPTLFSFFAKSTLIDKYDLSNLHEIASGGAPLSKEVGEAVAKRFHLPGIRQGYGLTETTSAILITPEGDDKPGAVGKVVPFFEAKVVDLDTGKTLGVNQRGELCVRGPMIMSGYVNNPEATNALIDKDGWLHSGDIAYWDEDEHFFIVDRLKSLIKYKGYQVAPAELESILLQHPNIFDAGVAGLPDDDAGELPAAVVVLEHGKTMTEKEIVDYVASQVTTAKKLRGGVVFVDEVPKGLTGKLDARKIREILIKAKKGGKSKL
#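 Purified P. pyralis luciferase, 10 nM final, with Km-level 10 uM D-luciferin and 10 uM ATP in 50 mM Tris acetate pH 7.5, 10 mM Mg acetate, 0.01% Tween-20, 0.05% BSA; 6-point qHTS titration about 60 µM downward; luminescence read.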
# Active calls of the source: *; ? = inconclusive; . = no result shown; ! = a repeat was not active; [ ] = dose if it differs, or a comment. Compounds with a hit are over-represented: about 7.4% of the library has one in this group of screens. Calls follow the shape of the dose curve; as a rule, active = well fitted curve in the direction sought with a large enough effect; inconclusive = small, poorly fitted or top-dose-only effect, or another doubt; inactive = no such curve, though single readings can be large; an effect the other way counts as inactive or inconclusive. Potency is read from the fitted curve at half-maximal effect.
SMILES,Luc counter,Rab9 prom act,NPC1 prom act,ELG1 genotox,SMN2 splice enh,FLuc modulator
O=C1C(C=Nc2ccc(F)cc2)=C(O)c2ccccc21,?,0.79µM*,0.35µM*,?,.,0.27µM*
O=C(Nc1nnc(S(=O)(=O)Nc2ccccc2)s1)c1ccccc1Cl,.,-2%,-3%,3%,.,9.5µM*!
COc1cc(/C=N/Nc2nc(Nc3ccccc3)nc(-n3nc(C)cc3C)n2)cc(OC)c1OC,-1%,3%,14%,-16%,-7%[1.84 µM],2.7µM*
Fc1ccccc1COc1ccc(C(=S)N2CCCC2)cc1,.,?,?,?,.,17µM*
COc1ccc(-c2cc(=O)c3c(OC(C)=O)cc(OC(C)=O)cc3o2)cc1,-9%,.,.,.,?,.
O=C1CCC(C(=O)Nc2ccc(Cl)cc2)N1 (stereo not given),.,9%,-3%,2%,.,7%
COC(=O)c1cccc(C(=O)Nc2cnc3ccccc3c2)n1,-3%,?,4µM*,10%,-5%,24µM*
Cc1cccc(N=Nc2c(C)[nH]n(C(N)=S)c2=O)c1C,-1%,4µM*,?,?,?,12µM*
c1ccc(CSc2ccc(-c3ccc4c(c3)OCO4)nn2)cc1,-1%,3.2µM*,3.5µM*,?,18µM*,2.7µM*
S=C(NCCc1ccccc1)Nc1ccc(Nc2ccccc2)cc1,2%,-15%,1%,-13%,.,-8%
Cc1ccc(S(=O)(=O)N(C)Cc2nc(-c3ccccc3)oc2C)cc1,.,.,.,.,.,-22%
O=C(NCCc1ccc(Cl)cc1)C(=O)NCC(c1cccs1)S(=O)(=O)c1cccs1 (stereo not given),.,.,.,.,.,3%
CCOc1ccc2nc(NC(=O)CSc3ccccc3)sc2c1,-4%,12%,22%,13%,?,21µM*
Oc1c(/C=N/Nc2cccc3cccnc23)ccc2ccccc12,-1%,3.2µM*,?,?,11µM*,?
N#CC(=C1N=c2ccccc2=N1)c1c(O)[nH]c2ccccc12,-7%,16%,12%,21%,21%,?
Cc1cc(NC(=O)CSc2nnc3ccccn23)no1,-2%,-1%,-1%,-1%,8%,0%
Cc1ccc(Cl)cc1N(C)C(=O)c1noc2c1CCCCC2,.,.,.,.,.,-8%
CCOc1ccc(C(=O)CSc2nnc3ccccn23)cc1,3%,1.1µM*,2µM*,21µM*,-2%,3µM*
CCOC(=O)c1ccccc1NC(=O)CCc1c(C)nc2ncnn2c1C,.,.,.,.,0%,0%
O=C(Nc1nc(-c2ccccn2)cs1)c1ccco1,-3%,10%,24%,?,-85%,?
Cc1ccc(C(C)C)c(OCC(=O)N2CCC(c3nc4ccccc4o3)CC2)c1,.,.,.,.,.,-3%
CN(c1ccc(OCC(=O)OCC(=O)c2c(N)n(C)c(=O)n(C)c2=O)cc1)S(=O)(=O)c1ccc2ccccc2c1,1%,20%,-4%,2%,8%,-14%
CCOc1ccc(NS(=O)(=O)c2ccc3[nH]cc(C(=O)NCC4CCCO4)c(=O)c3c2)cc1 (stereo not given),-1%,-3%,?,3%,1%,27µM*!
CN(C)c1ccc(N/C=C/C(=O)c2ccco2)cc1,3.5µM*,2.8µM*,3.5µM*,?,.,0.27µM*
CCN1CCCC1CNC(=O)c1ccc(Cc2nc3ccccc3[nH]2)cc1 (stereo not given),2%,.,.,.,.,.
SMILES,Luc counter,Rab9 prom act,NPC1 prom act,ELG1 genotox,SMN2 splice enh,FLuc modulator
O=[N+]([O-])c1ccc2nc(N3CCCC3)sc2c1,.,3.5µM*,3.2µM*,?,.,11µM*
CC(C)Cn1c(=O)c2ccccc2n2c(CCC(=O)Nc3cccc(Cl)c3)nnc12,.,.,.,.,6%,-2%
Nc1ccc(O)c(-c2nc3ccccc3s2)c1,2%,?,3.2µM*,?,?,6µM*
CCOC(=O)c1[nH]c(C)c(C(=O)OCC(=O)N2CCc3ccccc32)c1C,-3%,-2%,-3%,17%,-1%,-1%
O=C(c1cc2cc(Cl)ccc2oc1=O)N1CCOCC1,1%,0%,-3%,1%,11%,0%
COc1ccccc1Nc1ncnc2c1cnn2-c1cccc(C)c1,0%,9%,30%,1%,12%,13µM*
CCN(CC)c1ccc(/C=N/n2c(=S)[nH]nc(C)c2=O)cc1,.,11%,11%,-1%,.,15µM*
CCC(=O)Nc1ccc2oc(-c3cccc(C)c3)nc2c1,-11%,0.28µM*,0.11µM*,0.41µM*,0.5µM*,0.54µM*
O=C(c1ccc([N+](=O)[O-])o1)N1CCOCC1,4%,0%,-2%,2%,-7%,4%
CC(C)C[C@H](NC(=O)[C@H](CCC(N)=O)NC(=O)[C@H](CCCCN)NC(=O)[C@H](CCC(N)=O)NC(=O)[C@@H](N)CCC(=O)O)C(=O)N[C@@H](CCC(N)=O)C(=O)O,.,.,.,.,3%,.
Cc1cc(C)n2nc(CNC(=O)c3cccc(Cl)c3)nc2n1,.,.,.,.,-10%,-5%
CC(C)c1nn2c(=O)cc(COC(=O)c3ccc(NC(=O)c4cccs4)cc3)nc2s1,.,.,.,.,.,-1%
CCOc1ccc(NC(=O)c2ccc3c(=O)n4c(nc3c2)CCCCC4)cc1,.,-8%,-9%,-3%,6%,3%
O=C(NCC1CCCO1)c1nn2cccnc2c1Cl (stereo not given),-2%,22%,13%,?,22µM*,-15%
COc1ccc(CN=C(C)c2c(C(F)(F)F)[nH]n(-c3nc4ccccc4s3)c2=O)cc1,-12%,4µM*,?,15µM*,-22%,6.7µM*
CO/N=C/CC(=O)c1cnc(-c2ccc(Cl)cc2)s1,-4%,?,?,?,25µM*,?
COc1ccccc1/C=N/NC(=O)CNC(=O)c1ccccc1,.,-1%,4%,-3%,.,?
C/C(Cn1nnc([N+](=O)[O-])n1)=N\NC(=O)c1ccccc1O,.,-4%,-1%,-12%,.,11µM*
O=c1[nH]c(-c2ccccn2)cc2ccccc12,-11%,?,?,?,16µM*,17µM*
CC(=O)c1ccccc1NC(=O)c1ccc(N2CCCC2=O)cc1,.,?,27%,?,.,7.6µM*
CC(=O)Nc1cccc(NC(=O)Cc2nc(-c3ccccc3)sc2-c2ccc(C)cc2)c1,-1%,8%,-3%,3%,15%,21µM*

# Screens deposited in PubChem BioAssay by National Center for Advancing Translational Sciences (NCATS).
